Experimental data published in PubChem BioAssay AID651871 (Sanford-Burnham Center for Chemical Genomics, 2012).
Where “and” joins values, the source holds several entries; their conditions need not be identical. Equal values may be shown once.

What follows are compounds tested on H9c2 (assay: cardiomyocyte survival under oxidative or metabolic stress – cell-based, panel, H9c2 and HL-1, ATP luminescence, set 2, SAR follow-up (AID 651871;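 also: cells exposed to stressor for 2 h before ATP readout; reference of the scale not given here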)). Details: H9c2/HL-1 cardiomyocytes, 2-deoxyglucose stress, with 2-deoxyglucose; run 2, at 79 µM (top of the series).
Work on `COc1ccc2nc(-c3cc(OC)c(OC)c(OC)c3)cc(C(=O)NCC(=O)Nc3ccc(C(C)=O)cc3)c2c1` yielded an activity (protection/inhibition) of 82.4%.
With `COc1ccc2c(c1OC)C(=O)N1c3ccccc3C(=O)N(Cc3cccc(Cl)c3Cl)C21` (stereo not drawn) the activity (protection/inhibition) was 53% and 81.7% and -4.06%.
In the case of `CCOC(=O)c1cccc(NC(=O)CNC(=O)c2cc(-c3cc(OC)c(OC)c(OC)c3)nc3ccccc23)c1`, the activity (protection/inhibition) is reported as 78.5%.
